The record followed here is PubChem BioAssay.

The source made the active and inactive calls.

Assay [1] deals with Plasmodium falciparum Sir2 (PF13_0152, Sir2A). Put plainly: Plasmodium falciparum Sir2A binding compounds – biochemical, small-molecule microarray, 635 nm fluorescence, primary screen (AID 1098).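 Also: score merges spot fluorescence intensity with its signal-to-noise ratio.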 The note with it: fluorescence 635 nm, higher = more signal.
A short description of assay [2]: probe aDKK1 binding to arrayed compounds – biochemical, biotinylated probe, 635/667 nm fluorescence, primary screen (AID 1099).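 Also: score merges 667nm spot fluorescence with signal to noise across triplicate slides; reference of the scale not given here.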 The note with it: small-molecule microarray, higher = more signal.
Assay [3] can be described thus: probe aCHRDL2 binding to arrayed compounds – biochemical, biotinylated probe, 635/667 nm fluorescence, primary screen (AID 1100). The note with it: small-molecule microarray, higher = more signal.
A short description of assay [4]: change in splice reporter luminescence, either direction, cell-based, HEK293, spliceosome inhibition project, primary screen (AID 1101).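 Also: HEK293 cells carrying a splicing-competent luciferase reporter gene; test concentration not given here.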 The conditions noted are these: HEK293 splicing luciferase reporter, 24 h, higher = more signal, called active from +8 up or from −8 down. In general terms: A reporter such as luciferase makes a cellular process visible.
The target in assay [5] is Fibroblast growth factor 10 (Homo sapiens) (UniProt O15520). Put plainly: compounds binding fibroblast growth factor 10 – biochemical, small-molecule microarray, 635 nm fluorescence, primary screen (AID 1102). The note with it: FGF10 binding, fluorescence 635 nm, higher = more signal.
In assay [6] the test system is glycogen synthase kinase-3 (GSK3A per assay name; protocol says GSK3B). The experiment in a line: compounds binding glycogen synthase kinase-3 – biochemical, small-molecule microarray, 635 nm fluorescence, GSK3A, primary screen (AID 1103). Also: the record names both GSK3A and GSK3B. The note with it: fluorescence 635 nm, higher = more signal.
In assay [7] the target is Epidermal growth factor receptor (Homo sapiens) (UniProt P00533). Put plainly: compounds binding epidermal growth factor receptor – biochemical, small-molecule microarray, 635 nm fluorescence, primary screen (AID 1104).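 Also: score merges 667 nm emission intensity with spot signal to noise over triplicate slides.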 The note with it: EGFR binding, higher = more signal.
The target of assay [8] is Follistatin-related protein 3 (Homo sapiens) (UniProt O95633). Put plainly: compounds binding follistatin-related protein 3 – biochemical, small-molecule microarray, 635 nm fluorescence, primary screen (AID 1105).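 Also: score merges emission near 667 nm and signal to noise per printed spot across three slides.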 The note with it: FSTL3 binding, higher = more signal.
The target of assay [9] is Dickkopf-related protein 1 (Homo sapiens) (UniProt O94907). The experiment in a line: small molecules binding DKK1 protein – biochemical, small-molecule microarray, 635 nm fluorescence scan, primary screen (AID 1106).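 Also: score merges emission near 667 nm with signal to noise over three replicate slides.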 The conditions noted are these: higher = more signal.
The test system of assay [10] is Inhibin beta A chain (activin A). The experiment in a line: small molecules binding activin A – biochemical, small-molecule microarray, 635 nm fluorescence scan, primary screen (AID 1107).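 Also: mouse activin A protein probed at 4.33 µg/mL on printed slides; score merges bound-protein fluorescence near 667 nm with spot signal-to-noise.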 The conditions noted are these: INHBA, higher = more signal.

Sequence of Dickkopf-related protein 1 (Homo sapiens) (O94907 whole entry, looked up): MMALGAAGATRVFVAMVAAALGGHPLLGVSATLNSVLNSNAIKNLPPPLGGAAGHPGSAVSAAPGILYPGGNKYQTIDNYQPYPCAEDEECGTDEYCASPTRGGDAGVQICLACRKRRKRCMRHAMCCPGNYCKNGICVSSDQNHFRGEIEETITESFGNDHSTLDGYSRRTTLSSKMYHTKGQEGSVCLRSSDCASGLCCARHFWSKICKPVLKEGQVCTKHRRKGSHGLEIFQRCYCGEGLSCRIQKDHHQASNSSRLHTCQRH
Sequence of Fibroblast growth factor 10 (Homo sapiens) (O15520 whole entry, looked up): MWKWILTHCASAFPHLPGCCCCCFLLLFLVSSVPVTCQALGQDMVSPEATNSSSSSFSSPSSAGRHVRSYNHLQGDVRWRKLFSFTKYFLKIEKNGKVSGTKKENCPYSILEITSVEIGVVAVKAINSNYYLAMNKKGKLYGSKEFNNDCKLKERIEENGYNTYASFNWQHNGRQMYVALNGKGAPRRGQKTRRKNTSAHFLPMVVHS
Sequence of Follistatin-related protein 3 (Homo sapiens) (O95633 whole entry, looked up): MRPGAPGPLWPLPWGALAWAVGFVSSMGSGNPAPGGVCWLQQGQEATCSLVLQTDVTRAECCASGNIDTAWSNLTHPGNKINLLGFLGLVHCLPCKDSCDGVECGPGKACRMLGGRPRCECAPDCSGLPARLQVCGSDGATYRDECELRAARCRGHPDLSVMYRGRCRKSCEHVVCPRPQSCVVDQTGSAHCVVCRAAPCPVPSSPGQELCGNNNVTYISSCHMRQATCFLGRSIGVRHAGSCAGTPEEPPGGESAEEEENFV
Sequence of Epidermal growth factor receptor (Homo sapiens) (P00533 whole entry, looked up): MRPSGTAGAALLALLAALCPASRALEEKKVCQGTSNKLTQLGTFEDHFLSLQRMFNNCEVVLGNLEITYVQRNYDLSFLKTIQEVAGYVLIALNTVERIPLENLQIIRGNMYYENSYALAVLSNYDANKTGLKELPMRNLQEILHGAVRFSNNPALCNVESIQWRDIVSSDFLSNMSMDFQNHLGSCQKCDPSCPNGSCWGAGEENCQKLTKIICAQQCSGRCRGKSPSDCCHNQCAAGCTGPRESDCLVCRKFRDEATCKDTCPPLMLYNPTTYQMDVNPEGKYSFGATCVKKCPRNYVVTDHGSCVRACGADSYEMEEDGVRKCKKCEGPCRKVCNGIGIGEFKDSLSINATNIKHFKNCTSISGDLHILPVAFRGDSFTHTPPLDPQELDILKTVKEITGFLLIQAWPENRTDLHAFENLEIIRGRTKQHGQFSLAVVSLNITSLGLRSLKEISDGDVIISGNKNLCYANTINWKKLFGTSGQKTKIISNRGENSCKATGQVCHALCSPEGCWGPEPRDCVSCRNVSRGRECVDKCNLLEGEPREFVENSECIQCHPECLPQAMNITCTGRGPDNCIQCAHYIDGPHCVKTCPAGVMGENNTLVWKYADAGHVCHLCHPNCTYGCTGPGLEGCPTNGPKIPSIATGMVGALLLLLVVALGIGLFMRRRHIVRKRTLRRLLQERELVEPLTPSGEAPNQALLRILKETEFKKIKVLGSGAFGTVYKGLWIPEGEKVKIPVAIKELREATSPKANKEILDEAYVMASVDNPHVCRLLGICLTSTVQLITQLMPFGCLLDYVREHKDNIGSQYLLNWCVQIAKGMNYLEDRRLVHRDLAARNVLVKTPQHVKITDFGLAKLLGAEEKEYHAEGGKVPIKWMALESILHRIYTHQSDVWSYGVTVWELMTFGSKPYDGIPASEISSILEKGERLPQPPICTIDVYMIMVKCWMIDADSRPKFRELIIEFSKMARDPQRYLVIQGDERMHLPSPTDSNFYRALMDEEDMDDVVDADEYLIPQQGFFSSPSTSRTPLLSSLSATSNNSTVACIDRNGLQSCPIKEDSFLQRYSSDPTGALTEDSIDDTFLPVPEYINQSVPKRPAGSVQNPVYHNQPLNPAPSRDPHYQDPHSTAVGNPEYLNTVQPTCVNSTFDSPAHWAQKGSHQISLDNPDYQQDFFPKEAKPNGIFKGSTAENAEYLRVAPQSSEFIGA

Turning to `Cc1ccccc1C(O)C1C=CC2C(=O)N(C)C(=O)C2N1Nc1ccc([N+](=O)[O-])cc1[N+](=O)[O-]` (stereo not given), the composite z-score in assay [1] was found to be 0.878; in assay [2], 0.647; in assay [3] it was 0.831; in [5], 1.11; in assay [6] it was 1.28; in assay [7] it was 0.226. Moreover, the composite z-score in [8] was 1.17; in assay [9], -0.53; in [10], 0.648. The z-score in [4] was -0.311 (inactive).
In the case of `NCCCCCCNC(=O)[C@H]1C[C@H]2C(=O)N3CCC[C@H]3C(=O)N2[C@H]1c1ccc(O)cc1`, the composite z-score in assay [1] stood at 1.22; in [2], 0.0237; in assay [3] it was 0.134; in assay [5], 0.264; in [6] it was 0.572; in [7], 0.386. The composite z-score came to 0.747 in [8], 0.735 in assay [9] and 0.977 in assay [10]. For the same compound, the z-score in assay [4] was 0.089 (inactive).
For `C=C(CCCC)/C(=C/C[C@H](OC(=O)c1ccncc1)c1ccc(CO)o1)c1cc(C(=O)OC)ccc1OC`, the composite z-score in [1] is 1.21; in assay [2] it was 0.0946; in assay [3], -0.125; in assay [5] it was 0.565; in assay [6] it was 1.26; in assay [7], 0.356. Besides, the composite z-score in assay [8] worked out at 0.928; in [9], 0.575; in assay [10], 0.554. Also, in assay [4], the z-score is 0.84 (inactive).
In the case of `COC(=O)[C@@]1(Cc2ccccc2)[C@H]2c3cc(C(=O)N4CCCC4)n(Cc4ccccc4)c3C[C@H]2CN1C(=O)c1ccccc1`, the composite z-score in [1] came to 1.1; in assay [2], 0.854; in assay [3], 0.94; in assay [5] it was 1.12; in assay [6], 0.882; in assay [7], 0.0075. Also, the composite z-score in [8] was 0.96; in assay [9] it was -0.197; in assay [10] it was 0.675. In addition, in [4], the z-score is -2.8 (inactive).
Take `COc1ccc([Si](C)(C)[C@@H]2[C@@H](CCO)O[C@]3(C(=O)N(Cc4cccc(N5C(=O)COc6ccccc65)c4)c4ccccc43)[C@H]2C)cc1`: the composite z-score is 1.35 in assay [1]; 0.0985 in [2]; 0.298 in assay [3]; 0.247 in assay [5]; -0.233 in assay [6]; -0.0851 in assay [7]. Also, the composite z-score in assay [8] was -0.225; in assay [9], -0.466; in [10] it was -0.496. Moreover, the z-score in assay [4] is -1.54 (inactive).
As for `COCCCNC(=O)[C@@]1(C)c2ccccc2C(=O)N(c2ccc(C)cn2)[C@H]1c1ccc(CO)cc1`, the composite z-score is 0.963 in [1]; -0.748 in assay [2]; -0.75 in assay [3]; -1.15 in assay [5]; -0.799 in assay [6]; -0.626 in [7]. Moreover, the composite z-score in assay [8] was -0.551; in [9], -0.813; in assay [10] it was 0.534. Besides, in [4], the z-score was 0.532 (inactive).
`[N-]=[N+]=NCc1ccccc1C[C@]1(C(=O)NCCN2CCOCC2)N=C(c2ccc(OCCCO)cc2)O[C@H]1c1ccccc1`: the composite z-score was 1.69 in [1]; 0.103 in assay [2]; 0.826 in assay [3]; 1.04 in assay [5]; 1.28 in assay [6]; -0.329 in assay [7]. The composite z-score was 0.0637 in assay [8], -0.781 in [9] and 0.527 in assay [10]. Also, the z-score in assay [4] was -0.326 (inactive).
On to `O=C1c2ccccc2[C@](Cc2ccccc2I)(C(=O)NCC(F)(F)F)[C@H](c2ccc(CO)cc2)N1Cc1ccccc1`, for which the composite z-score in [1] was 1.14; in [2], 0.0143; in assay [3] it was 0.296; in assay [5], 0.269; in [6] it was 0.848; in assay [7], -0.0654. Besides, the values for the composite z-score in assay [8], in assay [9] and in assay [10] were 0.871, -0.316 and 0.545, respectively. Also, in [4], the z-score was -0.507 (inactive).
Regarding `CCC[C@@H]1C[C@@]1(CCC)[C@@H](NC(=O)c1cccs1)c1ccc(Cl)cc1`, the composite z-score in assay [1] was -0.67; in [2], 0.119; in assay [3], 1.09; in assay [5] it was -0.341; in assay [6], -0.919; in [7] it was -2.21. Also, the composite z-score is -2.17 in assay [8], -1.76 in assay [9] and 0.948 in assay [10]. Further, the z-score in [4] is -1.15 (inactive).
Turning to `C=CC[C@]1(C(=O)N2CCOCC2)N=C(c2ccc(OCCCO)cc2)O[C@H]1c1ccccc1CN=[N+]=[N-]`, the composite z-score in [1] was 1.55; in assay [2], 0.0557; in assay [3] it was 0.948; in [5], 1.24; in assay [6], 0.0251; in assay [7], -0.124. The values for the composite z-score in assay [8], in [9] and in assay [10] were 0.879, -0.121 and 0.58, respectively. Further, the z-score in assay [4] was -0.244 (inactive).
As for `CC(C)NC(=O)[C@@H]1c2ccccc2C(=O)N(Cc2cc(C(F)(F)F)cc(C(F)(F)F)c2)[C@H]1c1ccc(CO)cc1`, the composite z-score in assay [1] is 0.46; in assay [2], 0.178; in [3], 0.226; in assay [5] it was 0.312; in assay [6], 0.811; in assay [7], -0.0125. For the same compound, the composite z-score in assay [8] was 0.504; in [9], 0.307; in [10], 0.325. The z-score in [4] was 0.0833 (inactive).
As for `COCCOC(=O)N1C(=O)[C@@]2(c3cc(C#Cc4ccc(OC)cc4)ccc31)[C@H](C(=O)N1CCc3cc(OC)c(OC)cc3C1)[C@H]1C(=O)O[C@H](c3ccccc3)[C@H](c3ccccc3)N1[C@@H]2c1ccc(OCCO)cc1`, the composite z-score is -0.352 in assay [1]; 0.218 in assay [2]; -0.0585 in [3]; 0.705 in [5]; 1.03 in [6]; 0.595 in assay [7]. In addition, the composite z-score in assay [8] was 0.997; in [9] it was 0.588; in assay [10] it was 0.115. For the same compound, in assay [4], the z-score is -0.32 (inactive).
As to `CN(C)CCCC[C@@H]1NC(=O)[C@H]2C[C@@H](C(=O)NCCCCCCNC(=O)CS)[C@@H](c3ccc(O)cc3)N2C1=O`, the composite z-score is 1.74 in [1]; -0.172 in assay [2]; 0.314 in assay [3]; -0.31 in assay [5]; -0.323 in assay [6]; 0.0264 in assay [7]. Also, the figures for the composite z-score in [8], in assay [9] and in assay [10] were 1.27, -0.17 and 0.947, respectively. Further, the z-score in assay [4] was -0.296 (inactive).
In the case of `COc1ccc(C#Cc2ccc3c(c2)[C@]2(C(=O)N3)[C@H](C(N)=O)[C@H]3C(=O)O[C@H](c4ccccc4)[C@H](c4ccccc4)N3[C@@H]2c2ccc(O)cc2)cc1`, the composite z-score in assay [1] turned out to be 0.818; in assay [2], 0.153; in assay [3], 0.411; in assay [5], 0.904; in assay [6], 0.491; in [7], 0.248. The results for the composite z-score in assay [8], in assay [9] and in [10] were 0.313, 0.0346 and -0.116, respectively. Further, the z-score in assay [4] is 10.5 (active).
Turning to `COC(=O)[C@@]1(Cc2ccc(OC)cc2)[C@H]2c3cc(C(=O)N4CCCC4)n(Cc4ccc(C)o4)c3C[C@H]2CN1C(=O)c1ccccc1`, the composite z-score in [1] amounted to 1.34; in assay [2] it was 0.839; in assay [3], 0.751; in assay [5], 1.24; in assay [6], 1.09; in assay [7], 0.232. Further, the values for the composite z-score in assay [8], in assay [9] and in assay [10] were 1.32, -0.0427 and 1.19, respectively. Further, the z-score in [4] is -0.293 (inactive).
